According to PubChem BioAssay (NCI):
Compounds without any hit were thinned out: in the full panel of roughly 79,000, 15% have a hit. Calls of active or inactive are those of the source. Cut-off read from the data, not from the text of the source: active = growth inhibition above about 70%; inactive = the rest.

Experiments:
[1] = NCI Yeast Anticancer Drug Screen. Data for the rad52 strain (AID 147);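 note: 0% = growth of vehicle-treated control cultures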; conditions: S. cerevisiae rad52 mutant growth inhibition, stronger effect = higher value
In short: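 Yeast strain carrying a DNA damage repair alteration was exposed to test compounds. Growth inhibition was measured relative to vehicle-treated controls.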

[2] = NCI Yeast Anticancer Drug Screen. Data for the wt1 strain (AID 149);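 note: 0% = growth of vehicle-treated wt1 cultures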; conditions: S. cerevisiae wt1 strain (SPY 50644) growth inhibition, stronger effect = higher value
In short: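 Yeast wt1 strain exposed to compounds; growth inhibition measured relative to vehicle-treated controls.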

[3] = NCI Yeast Anticancer Drug Screen. Data for the rad50EPP+ strain (AID 151);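 note: 0% = growth of vehicle-treated control cultures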; conditions: S. cerevisiae rad50 mutant strain, stronger effect = higher value
In short: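 Yeast strain carrying rad50 alteration (rad50EPP+) exposed to compounds; growth inhibition measured relative to vehicle-treated controls.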

[4] = NCI Yeast Anticancer Drug Screen. Data for the mgt1 strain (AID 153); conditions: S. cerevisiae mgt1 mutant growth inhibition, stronger effect = higher value
In short: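 Yeast mgt1 strain (DNA repair/cell-cycle alteration panel) exposed to compounds; growth inhibition measured relative to vehicle-treated controls.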

[5] = NCI Yeast Anticancer Drug Screen. Data for the rad50 strain (AID 155);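 note: 0% = growth of vehicle-only cultures of the same strain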; conditions: S. cerevisiae rad50 strain growth inhibition, stronger effect = higher value
In short: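 Yeast carrying a defined DNA repair defect were exposed to test compounds, and growth was compared with vehicle-treated controls to give percent inhibition.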

[6] = NCI Yeast Anticancer Drug Screen. Data for the mec2-1 strain (AID 157); conditions: S. cerevisiae mec2-1 strain, stronger effect = higher value
In short: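 mec2-1 yeast strain, carrying an alteration in DNA damage repair or cell cycle control, was exposed to compounds; growth inhibition was measured relative to vehicle-treated controls.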

[7] = NCI Yeast Anticancer Drug Screen. Data for the rad14 strain (AID 159);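 note: 0% = growth of vehicle-treated control cultures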; conditions: S. cerevisiae rad14 strain growth inhibition, stronger effect = higher value
In short: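 Yeast cells carrying a defined DNA-repair defect were exposed to compounds, and growth inhibition was calculated relative to vehicle-treated control cultures.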

[8] = NCI Yeast Anticancer Drug Screen. Data for the sgs1 mgt1 strain (AID 161);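 note: 0% = growth of cultures given vehicle only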; conditions: S. cerevisiae sgs1 mgt1 strain, stronger effect = higher value
In short: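 This yeast growth screen uses a strain with defined DNA-repair lesions; compound-treated growth is compared with vehicle-treated growth.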

[9] = NCI Yeast Anticancer Drug Screen. Data for the CLN2oe strain (AID 163);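 note: 0% = growth of vehicle-only control cultures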; conditions: S. cerevisiae CLN2oe strain, stronger effect = higher value
In short: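 Yeast cells carrying a defined cell-cycle control alteration were exposed to test compounds. Growth inhibition was scored against vehicle-treated control cultures.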

[10] = NCI Yeast Anticancer Drug Screen. Data for the cln2 rad14 strain (AID 165);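 note: 0% = growth equal to vehicle treated cultures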; conditions: S. cerevisiae cln2 rad14 strain, stronger effect = higher value
In short: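 Yeast carrying cln2 and rad14 alterations (cell cycle control and DNA damage repair) were exposed to compounds. Growth inhibition was measured against vehicle-treated controls.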

[11] = NCI Yeast Anticancer Drug Screen. Data for the bub3 strain (AID 167); conditions: S. cerevisiae bub3 mutant strain, stronger effect = higher value
In short: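 Compounds were applied to a genetically altered yeast strain carrying a cell-cycle control defect. Growth inhibition was scored against vehicle-treated controls.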

[12] = NCI Yeast Anticancer Drug Screen. Data for the mlh1 strain (AID 171);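 note: 0% = growth of vehicle-treated control cultures of the same strain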; conditions: S. cerevisiae mlh1 strain growth inhibition, stronger effect = higher value
In short: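 Yeast carrying a defined genetic alteration in DNA damage repair or cell cycle control were exposed to test compounds. Growth inhibition was measured relative to vehicle-treated controls.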

[13] = NCI Yeast Anticancer Drug Screen. Data for the sgs1 strain (AID 173);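 note: 0% = growth of vehicle-only control cultures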; conditions: S. cerevisiae sgs1 mutant, stronger effect = higher value
In short: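 Yeast mutant strains carrying defined defects in DNA damage repair or cell cycle control were exposed to test compounds. Growth inhibition was scored against vehicle-treated controls.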

[14] = NCI Yeast Anticancer Drug Screen. Data for the mlh1 rad18 strain (AID 175); conditions: S. cerevisiae mlh1 rad18 strain growth inhibition, stronger effect = higher value
In short: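 Growth inhibition of the yeast strain was measured after compound exposure and expressed relative to vehicle-treated controls. The strain carries defined defects in DNA damage repair.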

[15] = NCI Yeast Anticancer Drug Screen. Data for the rad18 strain (AID 177); conditions: S. cerevisiae rad18 mutant growth inhibition, stronger effect = higher value
In short: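 Yeast carrying a defined DNA damage repair alteration were exposed to compounds. Growth inhibition was expressed relative to vehicle-treated controls.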

[16] = at 5.0 µM (retest, dose inferred, filed as 0.5)
[17] = at 50.0 µM (retest, dose inferred, filed as 5.0)

Measured: growth inhibition

[O-][n+]1c2ccc(O)cc2nc2ccc(Cl)cc21
inactive: [1]; at 1.2 µM 5% | [1]; at 3.7 µM 19% | [1]; at 11.0 µM 45% | [2]; at 1.2 µM 4% | [2]; at 3.7 µM 9% | [2]; at 11.0 µM 23% | [2]; at 33.0 µM 34% | [2]; at 100.0 µM 53% | [3]; at 1.2 µM 5% | [3]; at 3.7 µM 16% | [3]; at 11.0 µM 37% | [3]; at 33.0 µM 57% | [3]; at 100.0 µM 56% | [4]; at 1.2 µM 8% | [4]; at 3.7 µM 22% | [4]; at 11.0 µM 34% | [4]; at 33.0 µM 65% | [5]; at 1.2 µM 6% | [5]; at 3.7 µM 24% | [5]; [16] -5% | [5]; at 11.0 µM 51% | [5]; [17] 17% | [6]; at 1.2 µM 0% | [6]; at 3.7 µM 9% | [6]; [16] 5% | [6]; at 11.0 µM 25% | [6]; at 33.0 µM 41% | [6]; [17] -13% | [6]; at 100.0 µM 51% | [7]; at 1.2 µM 0% | [7]; at 3.7 µM 8% | [7]; at 11.0 µM 30% | [7]; at 33.0 µM 58% | [8]; [16] -12% | [8]; [17] -1% | [8]; at 50.0 µM 67% | [9]; at 1.2 µM 0% | [9]; at 3.7 µM 9% | [9]; at 11.0 µM 20% | [9]; at 33.0 µM 34% | [9]; at 100.0 µM 49% | [10]; [16] -4% | [10]; [17] 9% | [10]; at 50.0 µM 43.1% | [11]; at 1.2 µM 5% | [11]; at 3.7 µM 2% | [11]; [16] -7% | [11]; at 11.0 µM 23% | [11]; at 33.0 µM 41% | [11]; [17] 11% | [11]; at 100.0 µM 59% | [12]; at 1.2 µM 4% | [12]; at 3.7 µM 10% | [12]; at 11.0 µM 28% | [12]; at 33.0 µM 62% | [13]; at 1.2 µM 4% | [13]; at 3.7 µM 10% | [13]; at 11.0 µM 26% | [13]; at 33.0 µM 46% | [13]; at 100.0 µM 59% | [14]; [16] -24% | [14]; [17] 53% | [15]; at 1.2 µM 7% | [15]; at 3.7 µM 23% | [15]; at 11.0 µM 47%
active: [1]; at 33.0 µM 75% | [1]; at 100.0 µM 75% | [4]; at 100.0 µM 81% | [5]; at 33.0 µM 81% | [5]; at 50.0 µM 81.9% | [5]; at 100.0 µM 84% | [6]; at 50.0 µM 75% | [7]; at 100.0 µM 73% | [11]; at 50.0 µM 78.8% | [12]; at 100.0 µM 78% | [14]; at 50.0 µM 86.8% | [15]; at 33.0 µM 79% | [15]; at 100.0 µM 82%
